Paper PMC4336329 (PLoS ONE, 2015)
Screen size: about 310,000 compounds; about 14,000 (4.5%) showed an effect of 50% or more. Effects have a minus sign here. The list comes from a sample in which strong results are over-represented; it also holds similar structures and randomly drawn compounds.

Molecular target: human ether-à-go-go-related gene (hERG) potassium channel (human, UniProt Q12809)
Assay: primary screen, population patch clamp on CHO cells stably expressing hERG; higher = less effect of the substance
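Further: peak tail current of the secondary pulse compared with the same well before compound.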

Sequence of human ether-à-go-go-related gene (hERG) potassium channel (Q12809 whole entry, looked up): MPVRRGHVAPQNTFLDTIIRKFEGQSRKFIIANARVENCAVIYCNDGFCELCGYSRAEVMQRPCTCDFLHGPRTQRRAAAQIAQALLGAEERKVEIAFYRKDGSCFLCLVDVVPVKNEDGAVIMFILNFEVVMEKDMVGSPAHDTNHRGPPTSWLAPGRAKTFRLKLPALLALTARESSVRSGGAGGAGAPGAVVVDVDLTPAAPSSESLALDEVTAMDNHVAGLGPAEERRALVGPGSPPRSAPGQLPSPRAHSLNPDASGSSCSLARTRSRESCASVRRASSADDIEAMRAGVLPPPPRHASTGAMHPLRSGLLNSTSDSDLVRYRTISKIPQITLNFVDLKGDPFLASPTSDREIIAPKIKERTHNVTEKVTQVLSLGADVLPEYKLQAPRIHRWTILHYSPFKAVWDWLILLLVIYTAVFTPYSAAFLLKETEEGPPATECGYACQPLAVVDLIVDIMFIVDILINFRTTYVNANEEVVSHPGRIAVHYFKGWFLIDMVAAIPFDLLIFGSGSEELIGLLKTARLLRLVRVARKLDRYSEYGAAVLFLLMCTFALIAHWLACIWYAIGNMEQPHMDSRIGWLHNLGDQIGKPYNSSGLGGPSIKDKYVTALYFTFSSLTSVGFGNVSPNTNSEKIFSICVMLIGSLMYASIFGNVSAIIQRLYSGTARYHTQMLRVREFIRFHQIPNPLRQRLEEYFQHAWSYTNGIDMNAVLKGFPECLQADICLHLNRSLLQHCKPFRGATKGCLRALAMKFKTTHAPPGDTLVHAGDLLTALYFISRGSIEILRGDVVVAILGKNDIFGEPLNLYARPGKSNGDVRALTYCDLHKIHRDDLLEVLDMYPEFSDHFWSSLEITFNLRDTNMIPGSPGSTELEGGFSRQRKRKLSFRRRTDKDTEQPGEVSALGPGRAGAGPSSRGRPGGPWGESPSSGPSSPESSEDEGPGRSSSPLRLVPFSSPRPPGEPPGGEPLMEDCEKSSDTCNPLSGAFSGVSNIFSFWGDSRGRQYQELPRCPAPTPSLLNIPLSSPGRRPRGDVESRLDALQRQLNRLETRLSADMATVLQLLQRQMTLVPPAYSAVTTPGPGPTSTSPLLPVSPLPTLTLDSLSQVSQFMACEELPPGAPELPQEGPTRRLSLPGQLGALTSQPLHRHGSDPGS

| SMILES | hERG current change (%, negative = inhibition) at 10uM |
| --- | --- |
| O=[N+]([O-])c1ccc(Sc2n[nH]c(-c3ccncc3)n2)nc1 | 14.4% |
| CC(=O)Nc1ccc(/C(C)=N/NC(=O)c2ccc(CN3CCOCC3)cc2)cc1 | 25.2% |
| O=C(O)C(=O)O.S=C(NCCc1ccccc1)N1CCN(Cc2ccccc2)CC1 | 0.0203% |
| Cc1ccc(-c2nn(C)c(=O)c3ccccc23)cc1CNC(=O)c1ccco1 | -36.7% |
| O=C(CCc1nnc2n(Cc3ccc(Cl)cc3)c(=O)c3ccccc3n12)NCCCN1CCOCC1 | -59.9% |
| COc1ccccc1-c1coc2c(CN3CCC(C)CC3)c(O)ccc2c1=O | 7.18% |
| O=C(O)[C@@H]1CCCN(S(=O)(=O)c2cccc3cccnc23)C1 | 11.6% |
| O=C(Nc1ccccc1)c1cccc(S(=O)(=O)Oc2ccc([N+](=O)[O-])cc2)c1 | -56.4% |
| O=C(COC(=O)c1cc(Cl)ccc1O)NC(=O)NCc1ccccc1 | 4.6% |
| CC(NC(=O)NNC(N)=S)(C(F)(F)F)C(F)(F)F | 4.68% |
| CCOC(=O)N1CCN(C(=O)C2CCC(CNS(=O)(=O)c3ccccc3)CC2)CC1 (stereo not drawn) | 3.18% |
| O=C(NN=C(c1ccccc1)c1ccccc1)C(CCl)C1CCCCC1 (stereo not drawn) | -2.74% |
| C=CCNC(=O)CSc1nnc(-c2cccs2)o1 | -0.265% |
| Cc1ccc(-c2noc(CN3CCCCC3)n2)cc1 | 34.6% |
| CCn1c(SCC(=O)Nc2oc(-c3ccccc3)c(-c3ccccc3)c2C#N)nnc1-c1ccco1 | -30.8% |
| CC(NC1CCCCC1)C(O)C12CC3CC(CC(C3)C1)C2.Cl (stereo not drawn) | -16.4% |
| Cc1ccc(S(=O)(=O)N2CCN(C(=O)c3ccco3)CC2)c(C)c1 | -7.22% |
| CC(=O)N1N=C(c2cccs2)CC1c1ccc(C)o1 (stereo not drawn) | 7.07% |
| Cc1noc(/C=C/N(C)C)c1S(=O)(=O)N1CCCC(C(=O)N2CCc3ccccc32)C1 (stereo not drawn) | 13% |
| Cc1cccc2nc(CSc3nc4[nH]ncc4c(=O)n3-c3cccc(Cl)c3)cc(=O)n12 | -23.3% |
| O=C(CCCN1C(=O)/C(=C/c2ccccc2Cl)SC1=S)NNC(=O)c1ccncc1 | 2.34% |
| CCOC(=O)C1(CCOc2ccccc2)CCN(Cc2cccs2)CC1 | -81.8% |

| SMILES | hERG current change (%, negative = inhibition) at 10uM |
| --- | --- |
| CCOC(=O)Cc1csc(NC(=O)COc2ccccc2OCC)n1 | -24.2% |
| COc1ccc(N2CC(O)(c3ccc(OC(F)F)cc3)[N+]3=C2CCCC3)cc1.[Br-] (stereo not drawn) | -70% |
| COc1ccccc1C(=O)NCc1ccco1 | 9.61% |
| CN(C)CC/C=C1/c2ccccc2Sc2c(O)cc(Cl)cc21 | -47.5% |
| COc1cc(OC)c(CN2CCc3c([nH]c4ccccc34)C2)cc1Br | -54.9% |
| COc1ccc(NC(=O)CN(c2ccccc2F)S(=O)(=O)c2ccc(C)cc2)cc1 | 10.6% |
| CC(C)Cn1c(CN2CCN(C)C(CCO)C2)nc2ccccc21 (stereo not drawn) | 4.02% |
| NC(=S)N/N=C/c1ccc([N+](=O)[O-])cc1 | -8.06% |
| CCc1cc(=O)oc2c(C)c(O)c(CN3CCCCC3)cc12 | -0.833% |
| Cn1c(OCc2cccnc2)nc2c1c(=O)n(Cc1ccc(F)cc1)c(=O)n2C | -51.9% |
| COc1cccc(C(=O)N2CCN(C(=O)Cc3ccccc3)CC2)c1.O=C(O)C(=O)O | -0.00122% |
| O=C(c1ccccn1)N1N=C2/C(=C/c3ccc(F)cc3)CCCC2C1c1ccc(F)cc1 (stereo not drawn) | -54.3% |
| CCN(CC)CCNC(=O)c1ccc(CS(=O)(=O)c2ccccc2C)o1 | -24% |
| COc1ccc(CNC(=O)CCCNS(=O)(=O)c2cccc3nonc23)cc1 | -1.27% |
| CCOC(=O)N1CCN(C(=O)C2CCCN(S(=O)(=O)c3cc(C)ccc3OC)C2)CC1 (stereo not drawn) | -5.57% |
| COc1ccc(OC)c(CCNC(=O)C(C)n2nc(C)c3c(C)n(-c4ccccc4)nc3c2=O)c1 (stereo not drawn) | -0.756% |
| COc1cccc(NC(=S)NC2CC3CCCC(C2)N3C2CCCC2)c1 (stereo not drawn) | -33.6% |
| COc1cccc2nc3cc(C)c(C)cc3nc12 | -7.73% |
| COc1cccc(OCc2cc(C(=O)N3CCN(C(=O)c4ccco4)CC3)no2)c1 | -51.7% |
| CC1CCCC(C)N1C(=O)COC(=O)C12CC3CC(CC(Cl)(C3)C1)C2 (stereo not drawn) | -18.2% |
| O=C(NCc1cccc(C(F)(F)F)c1)c1cc(-c2ccccc2)nn1CC1CC(c2cccnc2)=NO1 (stereo not drawn) | -52.4% |
| S=C(c1ccc(-c2cccc(Cl)c2)o1)N1CCCCC1 | 21.7% |

| SMILES | hERG current change (%, negative = inhibition) at 10uM |
| --- | --- |
| O=C(NCC(c1ccco1)N1CCc2ccccc2C1)c1ccccc1 (stereo not drawn) | -19% |
| COc1ccc2nc(NC(=O)C(NS(=O)(=O)c3cccc4nsnc34)C(C)C)sc2c1 (stereo not drawn) | 10.4% |
| Cc1ccc(-n2cc(CN(C)Cc3ncc[nH]3)c(-c3cccc(C)c3)n2)cc1 | -34.8% |
| CC1(C)C(/C=C/C=C/C=C/C=C2\N(CCCCS(=O)(=O)[O-])c3ccc4ccccc4c3C2(C)C)=[N+](CCCCS(=O)(=O)[O-])c2ccc3ccccc3c21.[Na+] | -15.5% |
| COCCn1c(SCC(=O)N2CCCCC2)nc2ccccc2c1=O | -49.3% |
| Cc1sc2ncnc(OCC(=O)N3CCN(C(=O)c4ccco4)CC3)c2c1C | -30.8% |
| N#CCN1CCN(CC(=O)Nc2ccc(OCc3ccccc3)cc2)CC1 | -4.27% |
| Cc1oc(-c2ccc(Cl)cc2)nc1CN1CCC(C(=O)NCc2cccnc2)CC1 | -65.9% |
| O=c1[nH]c(=O)n(Cc2ccccc2)c(O)c1/C=N/Nc1c(F)c(F)c(F)c(F)c1F | 3.83% |
| CCCCCCCN1C(Nc2ccccc2)=NC[C@@H]1Cc1ccccc1 | -83.3% |
| COc1ccc(S(=O)(=O)N2CCOCC2)cc1C(=O)N1CCCCC1 | -31.6% |
| Cc1cccc(NC(=O)c2sc(NC(=O)c3ccco3)c(C#N)c2C)c1C | 5.79% |
| O=C(c1ccc(CN2CCc3ccccc3C2)cc1)N1CCCCC1 | -9.72% |
| Cc1nc2ccccc2c(=O)n1-c1cc(F)ccc1F | 8.31% |
| COC(=O)c1cc(C(=O)c2ccc(Cl)cc2Cl)cn1C | -16.4% |
| Cc1cc(C)c(S(=O)(=O)c2cc(F)ccc2C)c(=O)[nH]1 | 18.1% |
| Cc1ccc(S(=O)(=O)N2CCN(C(=O)c3ccc(Br)o3)CC2)c(C)c1 | -55% |
| CCN(CC)CCOC(=O)C(c1ccccc1)c1ccccc1.Cl | -52.2% |
| Cl.c1ccc(CC2=NCCN2)cc1 | 7.57% |
| O=C(CCC1CCCN(Cc2ccc(O)c(Cl)c2)C1)NCc1ccccc1F (stereo not drawn) | -43.2% |
| S=c1[nH]nc(-c2ccncc2)n1/N=C/C(Cl)=C\c1ccccc1 | 23.3% |
| Cc1cc(C(=O)CN2CCN(CC(=O)Nc3cccc(F)c3)CC2)c(C)n1C1CC1 | -56.2% |
